The values below come from ChEMBL document CHEMBL4513141, “CO-ADD screening of NIH (USA) - Clinical Collection” (2021).

One experiment concerns Klebsiella pneumoniae. To be noted: Concentration 20 uM; ASSAY_TEST Inhibition of Bacterial Growth; detection method Absorption (OD600); MEDIA CAMHB; plate type 384well; NBS; CORNING #3640; time 18 hr.
In a further experiment the test system is Candida albicans. To be noted: 20 µM.
A further experiment deals with Cryptococcus neoformans. To be noted: Concentration 20 uM; ASSAY_TEST Inhibition of Fungal Growth; detection method Resazurin; Absorption (OD600-OD570); plate type 384well; NBS; CORNING #3640.

The structures appear in SMILES notation. Potency and affinity values are given separately.

What is called Inhibition is the relative decrease from the control value, in per cent.

For the compound `O=C(O)c1cc2ccccc2c(Cc2c(O)c(C(=O)O)cc3ccccc23)c1O.OCCOCCN1CCN(C(c2ccccc2)c2ccc(Cl)cc2)CC1` [HYDROXYZINE PAMOATE], the Inhibition in the experiment with Klebsiella pneumoniae was determined as 14.51%; in the experiment with Candida albicans, 5.15%; in the experiment on Cryptococcus neoformans, 7.04%.

For `CCCNC(C)C(=O)Nc1ccccc1C.Cl` (stereo unspecified) [PRILOCAINE HYDROCHLORIDE], the Inhibition is 10.6% in the experiment with Klebsiella pneumoniae, 2.91% with Candida albicans and -8.37% in the experiment with Cryptococcus neoformans.

Regarding `O.OC[C@H]1O[C@@H](n2cnc3c(NC4CCCC4)nc(Cl)nc32)[C@@H](O)C1O` (stereo partly specified), the results for the Inhibition with Klebsiella pneumoniae, in the experiment with Candida albicans and in the experiment on Cryptococcus neoformans were 3.81%, 1.81% and -4.95%, respectively.

For the compound `CC[C@@H]1C(=O)OC[C@@H]1Cc1cncn1C.Cl` [PILOCARPINE HYDROCHLORIDE], the Inhibition in the experiment on Klebsiella pneumoniae was 13.79%; in the experiment with Candida albicans, 2.29%; with Cryptococcus neoformans, -1.97%.

As for `O=C1c2c(O)cc(O)cc2O[C@H](c2ccc(O)c(O)c2)[C@H]1O` [(+)-TAXIFOLIN], the Inhibition with Klebsiella pneumoniae was 12.56%; in the experiment on Candida albicans, 3.72%; in the experiment with Cryptococcus neoformans it was -3.68%.

Regarding `O=S(=O)([O-])CCS.[Na+]` [MESNA], the Inhibition worked out at 6.51% with Klebsiella pneumoniae, 4.45% with Candida albicans and 1.48% with Cryptococcus neoformans.

Take `O=C(O)CCNC(=O)c1ccc(N=Nc2ccc(O)c(C(=O)O)c2)cc1`: the Inhibition in the experiment on Klebsiella pneumoniae was 9.82%; with Candida albicans it was 4.41%; in the experiment on Cryptococcus neoformans, -5.87%.

Take `CCN1CC(CCN2CCOCC2)C(c2ccccc2)(c2ccccc2)C1=O.Cl` (stereo unspecified): the Inhibition with Klebsiella pneumoniae is 1.35%; in the experiment on Candida albicans, 4.41%; in the experiment with Cryptococcus neoformans it was -0.87%.

With `CN(C)CCC[C@@]1(c2ccc(F)cc2)OCc2cc(C#N)ccc21.O=C(O)C(=O)O` [ESCITALOPRAM OXALATE], the values for the Inhibition with Klebsiella pneumoniae, in the experiment with Candida albicans and with Cryptococcus neoformans were 13.63%, 3.94% and -10.38%, respectively.

Consider `CCCNCC(O)COc1ccccc1C(=O)CCc1ccccc1` (stereo unspecified) [PROPAFENONE], for which the values for the Inhibition in the experiment on Klebsiella pneumoniae, in the experiment on Candida albicans and in the experiment on Cryptococcus neoformans were 6.97%, 0.01% and -5.76%, respectively.

As to `CC(C)NCC(O)c1cc(O)cc(O)c1` (stereo unspecified) [METAPROTERENOL], the Inhibition was 7.02% in the experiment with Klebsiella pneumoniae, 1.29% in the experiment on Candida albicans and 0.32% with Cryptococcus neoformans.

Take `CC(N)(Cc1ccc(O)c(O)c1)C(=O)O` (stereo not drawn) [METHYLDOPA (RACEMIC)]: the Inhibition amounted to 2.57% in the experiment with Klebsiella pneumoniae, 3.32% in the experiment with Candida albicans and 7.73% in the experiment with Cryptococcus neoformans.

Take `CC(C)c1nc(CN(C)C(=O)N[C@H](C(=O)N[C@@H](Cc2ccccc2)C[C@H](O)[C@H](Cc2ccccc2)NC(=O)OCc2cncs2)C(C)C)cs1` [RITONAVIR]: the Inhibition with Klebsiella pneumoniae was 14.84%; in the experiment with Candida albicans, 1.82%; in the experiment with Cryptococcus neoformans it was -5.87%.

Consider `Cl.c1ccc2c(c1)CCCC2C1=NCCN1` (stereo unspecified) [TETRAHYDROZOLINE HYDROCHLORIDE], for which the Inhibition in the experiment on Klebsiella pneumoniae is 14.26%; with Candida albicans, 3.03%; with Cryptococcus neoformans, -3.23%.

Turning to `CN1CCC(=C2c3ccccc3CC(=O)c3sccc32)CC1.O=C(O)/C=C/C(=O)O` [KETOTIFEN FUMARATE], the results for the Inhibition in the experiment with Klebsiella pneumoniae, in the experiment with Candida albicans and with Cryptococcus neoformans were 1.04%, 3.18% and -3.16%, respectively.

For `CC(Oc1c(Cl)cccc1Cl)C1=NCCN1.Cl` (stereo unspecified) [LOFEXIDINE HYDROCHLORIDE], the results for the Inhibition with Klebsiella pneumoniae, in the experiment on Candida albicans and in the experiment on Cryptococcus neoformans were 6.35%, 2.12% and -0.75%, respectively.

On to `CCCC(CCC)C(=O)O` [VALPROIC ACID], for which the Inhibition in the experiment with Klebsiella pneumoniae was 1.95%; in the experiment on Candida albicans, 5.05%; in the experiment with Cryptococcus neoformans it was -4.42%.

Turning to `CN1CCC(=C2c3ccccc3CCc3sccc32)CC1.O=C(O)/C=C\C(=O)O`, the Inhibition with Klebsiella pneumoniae was 13.2%; in the experiment on Candida albicans it was 3.52%; in the experiment with Cryptococcus neoformans, -10.62%.

For the compound `N=c1cc(N2CCCCC2)nc(N)n1O`, the Inhibition in the experiment with Klebsiella pneumoniae was 8.77%; in the experiment with Candida albicans, 2.93%; with Cryptococcus neoformans it was -7.74%.

Consider `CNCC[C@@H](Oc1ccccc1C)c1ccccc1.Cl` [ATOMOXETINE HYDROCHLORIDE], for which the figures for the Inhibition in the experiment with Klebsiella pneumoniae, with Candida albicans and in the experiment on Cryptococcus neoformans were 2.35%, 3.59% and 5.55%, respectively.

Take `N[C@@H]1CONC1=O` [CYCLOSERINE]: the Inhibition is 12% with Klebsiella pneumoniae, 1.72% in the experiment with Candida albicans and -5.65% in the experiment with Cryptococcus neoformans.

Consider `CN1CCCCC1CCN1c2ccccc2Sc2ccc([S+](C)[O-])cc21.O=S(=O)(O)c1ccccc1` (stereo unspecified) [MESORIDAZINE BESYLATE], for which the results for the Inhibition in the experiment on Klebsiella pneumoniae, in the experiment with Candida albicans and with Cryptococcus neoformans were -1.64%, 4.29% and 2.61%, respectively.

Regarding `CCc1ccc(CCOc2ccc(CC3SC(=O)NC3=O)cc2)nc1.Cl` (stereo unspecified) [PIOGLITAZONE HYDROCHLORIDE], the Inhibition in the experiment with Klebsiella pneumoniae is 2.41%; in the experiment on Candida albicans, 2.58%; in the experiment on Cryptococcus neoformans it was -2.27%.

As to `CN(C)[C@@H]1C(=O)C(C(=O)NCN2CCCC2)=C(O)[C@@]2(O)C(O)=C3C(=O)c4c(O)cccc4[C@@](C)(O)C3CC12` (stereo partly specified), the Inhibition is 7.32% in the experiment with Klebsiella pneumoniae, 0.75% in the experiment on Candida albicans and -8.19% in the experiment with Cryptococcus neoformans.

Consider `C[C@H]1O[C@@H](O[C@H]2[C@@H](O)C[C@H](O[C@H]3[C@@H](O)C[C@H](O[C@H]4CC[C@@]5(C)[C@H](CC[C@@H]6[C@@H]5C[C@@H](O)[C@]5(C)C(C7=CC(=O)OC7)CC[C@]65O)C4)O[C@@H]3C)O[C@@H]2C)C[C@H](O)[C@@H]1O` (stereo partly specified), for which the Inhibition in the experiment with Klebsiella pneumoniae was 10.13%; in the experiment with Candida albicans it was 4.95%; in the experiment with Cryptococcus neoformans, -6%.

Turning to `Nc1nc(Cl)nc2c1ncn2[C@H]1C[C@H](O)[C@@H](CO)O1` [CLADRIBINE], the Inhibition was 16.3% in the experiment with Klebsiella pneumoniae, 1.93% in the experiment with Candida albicans and -8.92% in the experiment on Cryptococcus neoformans.

For the compound `CC[N+](C)(CC)CCOC(=O)C(O)(c1ccccc1)C1CCCCC1.[Br-]` (stereo unspecified) [OXYPHENONIUM BROMIDE], the Inhibition is 20% in the experiment on Klebsiella pneumoniae, 2.42% with Candida albicans and -6.44% in the experiment on Cryptococcus neoformans.

For the compound `COc1ccc(CN2CCN(C(c3ccc(F)cc3)c3ccc(F)cc3)CC2)c(OC)c1OC.Cl.Cl`, the figures for the Inhibition in the experiment on Klebsiella pneumoniae, with Candida albicans and with Cryptococcus neoformans were -0.73%, 2.16% and -36.76%, respectively.

For `CC(C)[C@H](N)C(=O)OCCOCn1cnc2c(=O)nc(N)[nH]c21.Cl` [VALACYCLOVIR HYDROCHLORIDE], the Inhibition is 6.23% with Klebsiella pneumoniae, 3.14% in the experiment with Candida albicans and -5.07% in the experiment on Cryptococcus neoformans.

Turning to `Cl.Cn1c(NCCN(CCO)CCCc2ccc([N+](=O)[O-])cc2)cc(=O)n(C)c1=O`, the Inhibition was 3.03% with Klebsiella pneumoniae, 4.73% in the experiment on Candida albicans and -1.07% in the experiment on Cryptococcus neoformans.

With `CC1=C(CC(=O)O)c2cc(F)ccc2/C1=C\c1ccc([S+](C)[O-])cc1` (stereo unspecified), the Inhibition in the experiment with Klebsiella pneumoniae is 14.02%; in the experiment with Candida albicans, 3.98%; with Cryptococcus neoformans, -1.21%.

As for `CCN(Cc1ccncc1)C(=O)C(CO)c1ccccc1` (stereo unspecified) [TROPICAMIDE], the Inhibition with Klebsiella pneumoniae was 7.31%; in the experiment with Candida albicans it was 0.91%; in the experiment with Cryptococcus neoformans, -7.15%.

With `O=C(NCCO[N+](=O)[O-])c1cccnc1` [NICORANDIL], the Inhibition in the experiment with Klebsiella pneumoniae is 15.28%; with Candida albicans it was 1.66%; with Cryptococcus neoformans, -0.1%.

Take `COc1cc2c(cc1OC)C(=O)C(CC1CCN(Cc3ccccc3)CC1)C2.Cl` (stereo unspecified) [DONEPEZIL HYDROCHLORIDE]: the Inhibition in the experiment with Klebsiella pneumoniae is 5.21%; in the experiment with Candida albicans, 3.08%; in the experiment with Cryptococcus neoformans, -7.79%.

On to `Cl.Clc1cccc(Cl)c1NC1=NCCN1` [CLONIDINE HYDROCHLORIDE], for which the Inhibition in the experiment on Klebsiella pneumoniae was 4.94%; with Candida albicans it was 3.3%; with Cryptococcus neoformans, -10.31%.

Turning to `CC(=O)O.CNC(=N)NCCC[C@H](N)C(=O)O` [TILARGININE ACETATE], the Inhibition is -3.72% in the experiment on Klebsiella pneumoniae, 2.96% with Candida albicans and -3.5% in the experiment on Cryptococcus neoformans.

In the case of `CC(=O)OCC(=O)[C@@]1(O)CC[C@H]2[C@@H]3CCC4=CC(=O)CC[C@]4(C)[C@H]3C(=O)C[C@@]21C` [CORTISONE ACETATE], the Inhibition in the experiment with Klebsiella pneumoniae is 12.5%; with Candida albicans, 1.99%; in the experiment with Cryptococcus neoformans, -0.31%.

Consider `CC(c1cc2ccccc2s1)N(O)C(N)=O` (stereo unspecified) [ZILEUTON], for which the figures for the Inhibition in the experiment with Klebsiella pneumoniae, in the experiment on Candida albicans and in the experiment on Cryptococcus neoformans were 4.07%, 5.22% and 2.66%, respectively.

Turning to `CC(=O)OCC(=O)C12OC3(CCCC3)OC1CC1C3CCC4=CC(=O)C=CC4(C)C3(F)C(O)CC12C` (stereo unspecified), the results for the Inhibition in the experiment on Klebsiella pneumoniae, in the experiment on Candida albicans and in the experiment on Cryptococcus neoformans were 13.26%, 3.39% and 1.74%, respectively.

On to `Cl.NC[C@H]1CC[C@H](C(=O)Oc2ccc(CCC(=O)O)cc2)CC1` [CETRAXATE HYDROCHLORIDE], for which the Inhibition in the experiment on Klebsiella pneumoniae is 11.26%; with Candida albicans, 4.33%; in the experiment on Cryptococcus neoformans, -5.7%.

As to `Cc1cccc(CCN2CCC(C(=O)c3ccc(NS(C)(=O)=O)cc3)CC2)n1.Cl.Cl`, the values for the Inhibition in the experiment on Klebsiella pneumoniae, in the experiment on Candida albicans and in the experiment on Cryptococcus neoformans were 0.58%, 2.81% and -8.23%, respectively.

On to `CC(C)Oc1ccc2c(=O)c(-c3ccccc3)coc2c1` [IPRIFLAVONE], for which the Inhibition in the experiment with Klebsiella pneumoniae was determined as 12.22%; in the experiment on Candida albicans, 3.92%; in the experiment with Cryptococcus neoformans it was 2.68%.

For the compound `CCOC(=O)[C@H](CCc1ccccc1)N[C@@H](C)C(=O)N1Cc2ccccc2C[C@H]1C(=O)O.Cl` [QUINAPRIL HYDROCHLORIDE], the Inhibition is 14.37% in the experiment on Klebsiella pneumoniae, 3.86% with Candida albicans and -5.15% with Cryptococcus neoformans.

In the case of `COc1ccc2cc([C@H](C)C(=O)[O-])ccc2c1.[Na+]` [NAPROXEN SODIUM], the Inhibition was 13.03% in the experiment with Klebsiella pneumoniae, 9.05% in the experiment on Candida albicans and -1.8% with Cryptococcus neoformans.

In the case of `CC(N/C(=N\C#N)Nc1ccncc1)C(C)(C)C.O` (stereo unspecified), the Inhibition in the experiment on Klebsiella pneumoniae was 0.13%; in the experiment with Candida albicans it was 1.29%; with Cryptococcus neoformans, -6.76%.

With `O=C(O)CCc1nc(-c2ccccc2)c(-c2ccccc2)o1` [OXAPROZIN], the figures for the Inhibition in the experiment with Klebsiella pneumoniae, with Candida albicans and with Cryptococcus neoformans were 16.28%, 18.9% and -4.51%, respectively.

For the compound `CCC(C)(C)C(=O)O[C@H]1C[C@@H](C)C=C2C=C[C@H](C)[C@H](CC[C@@H]3C[C@@H](O)CC(=O)O3)[C@H]21` [SIMVASTATIN], the results for the Inhibition with Klebsiella pneumoniae, with Candida albicans and in the experiment on Cryptococcus neoformans were -2.13%, 14.8% and 3.41%, respectively.
